The values below come from PubChem BioAssay.

Values joined by “and” are separate entries in the source; they are usually repeats but may differ in a detail not shown here. Identical values can stand only once. Results filed as inconclusive are left out. Active and inactive are the calls of the source.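 How the source made its calls, unless noted: active means GFP signal, as percent of the solvent control, above the screen mean plus 3 SD, about 149; inconclusive means no reading because the compound's own fluorescence upset strain identification; inactive means the rest.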

A short description of assay [1]: rapamycin-like changes in RPL19A-GFP expression – cell-based, S. cerevisiae, multiplex flow cytometry, primary screen (AID 1862; in the data active means percent of DMSO control GFP below about 86%;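 further: lower values mimic rapamycin by blocking the RPL19A rise seen in DMSO cells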). Conditions: S. cerevisiae RPL19A-GFP strain, flow cytometry fluorescence, 3 h; at 10 µM; stronger effect = lower value. A general note: In flow cytometry, cells or beads pass a laser one at a time.
Assay [2] is described as follows: TOR pathway GLN3 branch reporter MEP2-GFP changes – S. cerevisiae, multiplex flow cytometry, primary screen (AID 1867;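 active means GFP response, as percent of the DMSO control, above the screen-wide mean plus 3 SD, about 139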;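 further: median GFP channel fluorescence of barcode-gated MEP2-GFP cells measured by flow cytometry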). The settings on record: S. cerevisiae MEP2-GFP strain, 3 h, at 10 µM, stronger effect = higher value, 100% means same as DMSO wells.
Assay [3] is described as follows: TOR pathway RTG branch CIT2 reporter changes – S. cerevisiae, GFP fusion, multiplex flow cytometry, primary screen (AID 1870;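 active means percent response above a set limit, the screen-wide mean plus 3 SD, cut at about 130% in these data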;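 further: barcoded CIT2-GFP strain pooled with four other GFP strains with rapamycin as positive control; median GFP fluorescence per well over plate mean of DMSO wells so 100% = DMSO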). Conditions: S. cerevisiae CIT2-GFP expression, 3 h, at 10 µM, stronger effect = higher value.
Assay [4] can be described thus: TOR pathway LAP4-GFP level changes – S. cerevisiae, multiplex flow cytometry, primary screen (AID 1873). Conditions: S. cerevisiae LAP4-GFP expression, 3 h, at 10 µM, stronger effect = higher value.
A short description of assay [5]: yeast AGP1-GFP level changes, GLN3 branch – cell-based, multiplex flow cytometry, S. cerevisiae, primary screen (AID 1887;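 active means GFP signal above the screen-wide mean plus 3 SD, that is over about 124.5% of the solvent control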;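 further: AGP1-GFP fusion strain of S. cerevisiae within a five-strain barcoded multiplex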). Conditions: 3 h, at 10 µM, stronger effect = higher value.
Assay [6] is described as follows: reduced mouse 2C T cell binding to pMHC/ICAM-1 vesicles – MLPCN validation set, flow cytometry, LFA-1/ICAM-1 modulator project, pilot screen (AID 2523;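 active means response below a set limit, under 55% cells CD8-positive and vesicle-bound, and CD8 cells' 90th-percentile brightness under 279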;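 on vesicle binding response: mean PE anti-B7-1 fluorescence of CD8+ cells relative to row control; 100% = QL9-loaded vesicles with DMSO vehicle in the same plate row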). The settings on record: 2C mouse CD8+ T cells, at 7 µM, stronger effect = lower value; double positive events: measured here: CD8+/vesicle+ event percentage.
For assay [7], the target named is Integrin beta-1 (Homo sapiens) + Integrin alpha-4 (Homo sapiens) (UniProt P13612+P05556). As to the kind of experiment: alpha4beta1 integrin LIBS antibody binding reduction – U937 cells, HUTS-21 mAb, flow cytometry, validation set, VLA-4 allosteric modulator project, pilot screen (AID 2674;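 active means inhibition above 50%, about 3 SD of the validation set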;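 further: antibody binding induced by the VLA-4 ligand LDV present at three times its Kd; 0% = LDV ligand with antibody and no compound and 100% = antibody without LDV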). The settings on record: HUTS-21 LIBS mAb binding, at 6.7 µM, stronger effect = higher value, binding induced by LDV ligand.

A short description of assay [8]: calorie-restriction mimetic ROS inhibitors, yeast – validation compound set, pilot screen (AID 2706;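 active means superoxide response below 65% of plate, a cut near 3 SD across the whole screen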;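 further: yeast exposed to compound for one week at 30 degrees C before staining; 100% = mean of all compound wells on the same plate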). Conditions: S. cerevisiae aging, superoxide DHE fluorescence; at 10 µM; stronger effect = lower value.
The target of assay [9] is Beta-adrenergic receptor kinase 1 (Homo sapiens) (UniProt P25098). The experiment in a line: GRK2 binders displacing RNA aptamer, biochemical, validation, human GRK2, bead flow cytometry (AID 488806;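 active means aptamer binding inhibition above 30%, about 3 SD of noise from non-fluorescent compounds; inactive means inhibition at or below 30%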). Conditions: bead-bound GRK2, FAM-aptamer displacement, at 10 µM, stronger effect = higher value.
In assay [10] the target is Beta-2 adrenergic receptor (Homo sapiens) (UniProt P07550). The experiment in a line: agonist-induced loss of surface beta2AR – cell-based, FAP fluorogen, flow cytometry, validation set, pilot screen (AID 504459;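 active means percent response above 42, roughly 3 SD of non-fluorescent test compounds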;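 further: agonist-driven loss of surface beta2AR via internalization measured by FAP dye flow cytometry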). Conditions: Am2.2-beta2AR cells, at 10 µM, stronger effect = higher value.
Assay [11] deals with AP-2 complex subunit beta (Homo sapiens) (UniProt P63010). The experiment in a line: beta-arrestin/AP2 interaction blockers – biochemical, validation set, GST-AP2 beads, flow cytometry, pilot screen (AID 504541;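 active means inhibition above 54%, about 3 SD of non-fluorescent compounds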;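 further: AP2 carries R879A mutation and is captured from E. coli lysate; bead-bound FITC arrestin peptide fluorescence measuring arrestin peptide binding to AP2; 0% = DMSO wells and 100% = excess unlabeled arrestin peptide control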). The settings on record: FITC arrestin peptide, at 10 µM, stronger effect = higher value, AP2 beta2 appendage fragment, R879A mutant.
Assay [12] in a line: cytosolic pH regulators acting via V-ATPase – S. cerevisiae, pHLuorin, HTS validation (AID 504600; in the data active means response above about 15%;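 further: plate controls were DMSO for no effect and reference compound for full effect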). Conditions: V-ATPase proton transport, at 10 µM, stronger effect = higher value.
Assay [13] deals with anti-desmoglein-3 scFv antibody binding to human DSG3. As to the kind of experiment: blockers of pathogenic pemphigus antibody–desmoglein-3 binding – biochemical, validation compound set, bead-based, flow cytometry, pilot screen (AID 588368;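 active means binding below the plate cutoff, the plate median minus 3 SD, with a reading above zero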;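 further: signal is the median channel fluorescence of bead-bound GFP antibody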). The settings on record: Protein G beads, DSG3-Fc, scFv-GFP binding, at 10 µM, stronger effect = lower value.
Assay [14] can be described thus: Nile Red efflux blockade in pump-expressing yeast – validation compound set, multiplex, phenotypic, pilot screen (AID 588506;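 active means efflux inhibition above 0.42, the validation set average plus 4 SD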;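 further: Nile Red retained in cells so higher fluorescence means more efflux inhibition; 0 = negative control wells and 1 = enniatin B 25 µM full block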). Conditions: S. cerevisiae pump-expressing triplex, Nile Red efflux flow cytometry; at 10 µM; stronger effect = higher value; the pumps come from Candida albicans.
In assay [15] the target is ATP-binding cassette sub-family B member 6 (Homo sapiens) (UniProt Q9NP58). As to the kind of experiment: blockers of ABCB6-driven porphyrin uptake – K562-ABCB6 cells, flow cytometry, validation set, pilot screen (AID 588550;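 active means inhibition above the screen-wide mean plus 3 SD, about 51%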;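 further: 0% = DMSO wells and 100% = benzethonium chloride 70 µM positive control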). Conditions: K562-ABCB6 porphyrin accumulation, 1 h, at 10 µM, stronger effect = higher value.
Assay [16] can be described thus: AML differentiation inducers, ER-HoxA9 marrow cells – cell-based, GFP/MAC1 double positive, flow cytometry, validation set, primary screen (AID 588685;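 active means differentiation response of at least 50%, scaled between solvent and reference control, from cells with both markers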;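 further: compound exposure lasts four days before antibody staining and flow analysis; 0% = DMSO wells and 100% = 5 µM fulvestrant positive control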). Conditions: stronger effect = higher value, normalized: vehicle 0, fulvestrant 100.

Beta-2 adrenergic receptor (Homo sapiens), sequence (P07550 whole entry, looked up): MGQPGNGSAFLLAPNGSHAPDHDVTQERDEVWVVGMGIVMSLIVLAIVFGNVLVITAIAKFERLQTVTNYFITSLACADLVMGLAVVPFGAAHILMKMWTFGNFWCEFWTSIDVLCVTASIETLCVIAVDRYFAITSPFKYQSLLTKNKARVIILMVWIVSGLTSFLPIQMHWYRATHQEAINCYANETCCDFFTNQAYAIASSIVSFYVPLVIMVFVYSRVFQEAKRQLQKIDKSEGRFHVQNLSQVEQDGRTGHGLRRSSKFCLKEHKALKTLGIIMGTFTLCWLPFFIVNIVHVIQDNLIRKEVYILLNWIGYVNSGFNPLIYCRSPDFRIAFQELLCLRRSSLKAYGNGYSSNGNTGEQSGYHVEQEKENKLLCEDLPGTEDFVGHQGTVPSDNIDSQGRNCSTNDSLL
AP-2 complex subunit beta (Homo sapiens), sequence (P63010 whole entry, looked up, the tested form may be a part, one chain of several): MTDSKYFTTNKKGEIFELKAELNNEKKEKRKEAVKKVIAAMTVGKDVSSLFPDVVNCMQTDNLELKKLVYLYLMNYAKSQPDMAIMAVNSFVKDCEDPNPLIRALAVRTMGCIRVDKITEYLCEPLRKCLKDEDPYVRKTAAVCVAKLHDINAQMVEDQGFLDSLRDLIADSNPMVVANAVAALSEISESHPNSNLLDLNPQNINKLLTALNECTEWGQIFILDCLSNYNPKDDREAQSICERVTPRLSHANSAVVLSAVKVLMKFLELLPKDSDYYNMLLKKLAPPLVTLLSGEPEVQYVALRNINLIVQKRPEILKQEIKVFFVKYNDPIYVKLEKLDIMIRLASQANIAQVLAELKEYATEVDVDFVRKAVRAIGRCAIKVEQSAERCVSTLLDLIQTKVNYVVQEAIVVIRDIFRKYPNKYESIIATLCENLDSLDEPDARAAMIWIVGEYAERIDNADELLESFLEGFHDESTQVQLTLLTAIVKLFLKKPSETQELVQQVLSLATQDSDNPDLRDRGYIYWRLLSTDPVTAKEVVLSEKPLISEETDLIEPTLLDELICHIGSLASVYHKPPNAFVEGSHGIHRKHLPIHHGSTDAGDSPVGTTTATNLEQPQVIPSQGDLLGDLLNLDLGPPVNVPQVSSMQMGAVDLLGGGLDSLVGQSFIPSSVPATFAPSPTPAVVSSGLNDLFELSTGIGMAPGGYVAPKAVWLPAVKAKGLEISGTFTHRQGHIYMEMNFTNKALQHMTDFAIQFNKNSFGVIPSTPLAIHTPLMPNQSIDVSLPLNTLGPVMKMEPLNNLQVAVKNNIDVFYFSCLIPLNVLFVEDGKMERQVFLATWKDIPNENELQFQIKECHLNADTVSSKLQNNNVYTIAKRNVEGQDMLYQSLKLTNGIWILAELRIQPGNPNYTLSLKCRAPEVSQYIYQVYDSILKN
ATP-binding cassette sub-family B member 6 (Homo sapiens), sequence (Q9NP58 whole entry, looked up): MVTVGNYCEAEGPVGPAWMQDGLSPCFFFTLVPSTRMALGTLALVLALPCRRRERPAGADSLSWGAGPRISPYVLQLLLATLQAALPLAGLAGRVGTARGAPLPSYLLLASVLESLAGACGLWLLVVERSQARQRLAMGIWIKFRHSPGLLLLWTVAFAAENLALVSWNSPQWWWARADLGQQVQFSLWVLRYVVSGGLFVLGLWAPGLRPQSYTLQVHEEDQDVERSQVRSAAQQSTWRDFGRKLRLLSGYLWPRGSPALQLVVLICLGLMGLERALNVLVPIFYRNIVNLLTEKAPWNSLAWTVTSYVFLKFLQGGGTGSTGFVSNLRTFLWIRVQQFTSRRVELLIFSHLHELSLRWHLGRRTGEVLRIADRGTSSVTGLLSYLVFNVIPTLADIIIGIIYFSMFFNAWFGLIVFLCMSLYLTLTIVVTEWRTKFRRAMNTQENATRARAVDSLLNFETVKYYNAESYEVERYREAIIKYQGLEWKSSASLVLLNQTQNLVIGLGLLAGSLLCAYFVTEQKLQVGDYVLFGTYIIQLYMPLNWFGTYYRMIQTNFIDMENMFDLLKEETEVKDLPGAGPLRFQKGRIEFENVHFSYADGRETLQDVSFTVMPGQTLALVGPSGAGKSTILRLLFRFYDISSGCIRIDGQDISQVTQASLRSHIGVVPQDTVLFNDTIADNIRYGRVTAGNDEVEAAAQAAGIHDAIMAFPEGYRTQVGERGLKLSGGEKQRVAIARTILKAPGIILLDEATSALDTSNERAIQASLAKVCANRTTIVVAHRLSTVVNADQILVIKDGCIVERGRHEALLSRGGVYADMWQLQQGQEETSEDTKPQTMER
Integrin beta-1 (Homo sapiens) + Integrin alpha-4 (Homo sapiens), sequence (P05556 whole entry, looked up): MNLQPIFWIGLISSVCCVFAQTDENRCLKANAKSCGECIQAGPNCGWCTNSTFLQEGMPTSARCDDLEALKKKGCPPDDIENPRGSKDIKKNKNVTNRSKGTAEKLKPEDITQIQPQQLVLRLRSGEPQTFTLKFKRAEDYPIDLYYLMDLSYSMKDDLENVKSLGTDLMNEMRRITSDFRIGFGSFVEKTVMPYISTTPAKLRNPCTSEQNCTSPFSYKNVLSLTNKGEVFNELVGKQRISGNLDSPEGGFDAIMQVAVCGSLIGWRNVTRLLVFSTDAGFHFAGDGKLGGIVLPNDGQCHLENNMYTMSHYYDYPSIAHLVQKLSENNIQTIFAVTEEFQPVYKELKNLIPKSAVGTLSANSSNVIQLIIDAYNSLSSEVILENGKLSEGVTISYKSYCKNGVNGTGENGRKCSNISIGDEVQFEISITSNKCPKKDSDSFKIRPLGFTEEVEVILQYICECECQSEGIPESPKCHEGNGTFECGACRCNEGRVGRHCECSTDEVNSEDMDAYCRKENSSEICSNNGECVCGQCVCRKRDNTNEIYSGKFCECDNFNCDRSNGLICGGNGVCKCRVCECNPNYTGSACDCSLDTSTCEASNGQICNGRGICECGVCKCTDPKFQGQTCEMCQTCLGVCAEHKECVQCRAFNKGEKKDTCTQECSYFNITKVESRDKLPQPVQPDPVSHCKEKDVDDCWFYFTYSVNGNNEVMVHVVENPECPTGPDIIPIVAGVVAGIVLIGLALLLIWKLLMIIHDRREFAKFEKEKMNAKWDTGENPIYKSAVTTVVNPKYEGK
Integrin beta-1 (Homo sapiens) + Integrin alpha-4 (Homo sapiens), sequence (P13612 whole entry, looked up): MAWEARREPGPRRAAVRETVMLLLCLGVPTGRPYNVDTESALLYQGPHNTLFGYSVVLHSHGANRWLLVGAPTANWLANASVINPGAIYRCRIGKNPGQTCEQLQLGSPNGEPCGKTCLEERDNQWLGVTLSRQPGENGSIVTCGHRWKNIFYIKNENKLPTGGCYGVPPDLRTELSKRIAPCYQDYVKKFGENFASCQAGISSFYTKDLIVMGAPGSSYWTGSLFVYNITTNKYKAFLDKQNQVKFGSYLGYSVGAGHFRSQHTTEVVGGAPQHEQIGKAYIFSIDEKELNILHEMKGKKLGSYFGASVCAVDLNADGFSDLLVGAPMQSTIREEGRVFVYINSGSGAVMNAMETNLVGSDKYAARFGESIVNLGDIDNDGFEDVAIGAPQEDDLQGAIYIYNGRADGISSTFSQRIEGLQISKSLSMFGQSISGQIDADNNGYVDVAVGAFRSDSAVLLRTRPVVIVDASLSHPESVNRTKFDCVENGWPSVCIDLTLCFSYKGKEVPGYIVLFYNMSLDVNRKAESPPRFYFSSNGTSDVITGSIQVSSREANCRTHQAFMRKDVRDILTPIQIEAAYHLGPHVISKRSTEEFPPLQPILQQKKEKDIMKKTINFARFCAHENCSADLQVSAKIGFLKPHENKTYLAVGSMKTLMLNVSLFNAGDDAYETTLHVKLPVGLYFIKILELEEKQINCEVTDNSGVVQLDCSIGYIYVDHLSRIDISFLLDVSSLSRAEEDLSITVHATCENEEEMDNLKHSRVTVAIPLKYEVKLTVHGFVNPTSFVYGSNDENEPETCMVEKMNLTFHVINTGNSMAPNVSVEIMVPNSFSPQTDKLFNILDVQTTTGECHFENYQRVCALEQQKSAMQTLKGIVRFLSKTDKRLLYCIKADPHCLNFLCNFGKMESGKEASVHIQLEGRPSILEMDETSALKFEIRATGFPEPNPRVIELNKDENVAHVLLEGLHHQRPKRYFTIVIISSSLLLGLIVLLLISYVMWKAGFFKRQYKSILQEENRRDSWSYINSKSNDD
Beta-adrenergic receptor kinase 1 (Homo sapiens), sequence (P25098 whole entry, looked up): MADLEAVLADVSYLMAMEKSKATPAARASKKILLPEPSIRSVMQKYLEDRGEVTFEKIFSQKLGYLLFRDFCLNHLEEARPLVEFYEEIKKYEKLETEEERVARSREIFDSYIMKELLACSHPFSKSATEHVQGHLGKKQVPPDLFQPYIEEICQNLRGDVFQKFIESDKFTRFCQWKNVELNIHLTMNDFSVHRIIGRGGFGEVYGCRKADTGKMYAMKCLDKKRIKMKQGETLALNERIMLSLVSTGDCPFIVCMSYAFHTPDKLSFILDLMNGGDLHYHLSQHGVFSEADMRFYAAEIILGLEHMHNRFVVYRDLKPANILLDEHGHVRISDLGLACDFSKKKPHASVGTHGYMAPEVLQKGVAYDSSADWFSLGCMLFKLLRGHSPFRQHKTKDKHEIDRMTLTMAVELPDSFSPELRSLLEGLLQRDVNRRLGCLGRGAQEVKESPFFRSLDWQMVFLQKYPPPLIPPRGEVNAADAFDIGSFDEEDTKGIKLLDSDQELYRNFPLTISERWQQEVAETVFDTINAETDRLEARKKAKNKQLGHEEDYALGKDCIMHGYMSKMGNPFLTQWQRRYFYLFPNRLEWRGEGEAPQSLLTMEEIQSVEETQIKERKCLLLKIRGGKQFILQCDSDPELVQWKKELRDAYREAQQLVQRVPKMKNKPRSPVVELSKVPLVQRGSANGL

For orientation: inhibition means the drop in the measured response relative to a control, in per cent. With `OCC(O)CN1CCN(c2ccccc2)CC1` (stereo not given), in assay [1], the percent of DMSO control GFP is 99.3% (inactive). The GFP response vs DMSO in assay [2] and in assay [4] was 103% (inactive) each time. Moreover, in assay [3], the percent response of DMSO control was 90.5% (inactive). The GFP response, % of DMSO in assay [5] was 102% (inactive). The same compound returned a double positive events in assay [6] of 59.4%. In addition, in assay [6], the vesicle binding response was 145% (inactive). Moreover, the values for the inhibition in assay [7], in [11] and in assay [15] were 9.1% (inactive), -3.7% (inactive) and 9% (inactive), respectively. Further, the superoxide response (% of plate) in [8] is 99.2% (inactive). Besides, in assay [9], the aptamer binding inhibition is 7% (inactive). The response in [10] is -29.2% (inactive); in [12], -24.2% (inactive). The binding (% of control) in assay [13] is 96.2% (inactive). Besides, in assay [14], the efflux inhibition (fraction of control) is -0.04 (inactive). In addition, the differentiation response in [16] was 11.8% (inactive).

Consider `COc1cc(C(=O)CCN2CCC(c3ccccc3)C2)cc(OC)c1OC` (stereo not given), for which, in assay [1], the percent of DMSO control GFP was 108% (inactive). Also, the GFP response vs DMSO is 97.7% (inactive) in assay [2] and 95.9% (inactive) in [4]. For the same compound, the percent response of DMSO control in assay [3] is 110% (inactive). Moreover, the GFP response, % of DMSO in assay [5] was 105% (inactive). In [6], this compound gave a double positive events of 57.9%. In addition, the vesicle binding response in assay [6] was 131% (inactive). For the same compound, the inhibition in [7] was 1.59% (inactive); in assay [11], 4.79% (inactive); in assay [15] it was 0% (inactive). The superoxide response (% of plate) in assay [8] was 117% (inactive). The aptamer binding inhibition in assay [9] is 2% (inactive). Also, the response is 2% (inactive) in assay [10] and -0.17% (inactive) in [12]. Also, the binding (% of control) in [13] is 100% (inactive). Moreover, the efflux inhibition (fraction of control) in assay [14] was 0.1 (inactive). For the same compound, the differentiation response in [16] is -10.4% (inactive).

For the compound `NCCc1cnc[nH]1`, the percent of DMSO control GFP in [1] was 89.8% (inactive) and 102% (inactive). Besides, the GFP response vs DMSO is 129% (inactive) and 104% (inactive) in assay [2]; 78.7% (inactive) and 113% (inactive) in assay [4]. For the same compound, in assay [3], the percent response of DMSO control is 101% (inactive) and 102% (inactive). The GFP response, % of DMSO in assay [5] is 84.5% (inactive) and 117% (inactive). The double positive events in [6] was 55.6% and 61.9%. Also, the vesicle binding response in [6] is 192% (inactive) and 166% (inactive). The inhibition in assay [7] was -33.3% (inactive) and -35.2% (inactive); in assay [11], -4.51% (inactive) and -1.77% (inactive); in [15], 5% (inactive) and -3% (inactive). For the same compound, in [8], the superoxide response (% of plate) was 105% (inactive) and 109% (inactive). Also, the aptamer binding inhibition in [9] was 3% (inactive) and 0% (inactive). Further, the response in [10] is -15.1% (inactive) and -30.5% (inactive); in assay [12] it was 25.1% (active) and 47.3% (active). In addition, the binding (% of control) in assay [13] was 105% (inactive) and 106% (inactive). Besides, the efflux inhibition (fraction of control) in assay [14] was 0.09 (inactive) and 0.04 (inactive). In addition, the differentiation response in assay [16] is -5.73% (inactive) and -4.99% (inactive).

For the compound `COc1cccc(N2C(=O)CC(c3c[nH]c4ccccc34)C2=O)c1` (stereo not given), the percent of DMSO control GFP in assay [1] is 108% (inactive). Besides, the results for the GFP response vs DMSO in assay [2] and in assay [4] were 103% (inactive) and 106% (inactive), respectively. In addition, the percent response of DMSO control in assay [3] is 110% (inactive). Moreover, in assay [5], the GFP response, % of DMSO is 97.1% (inactive). Also, the double positive events in assay [6] came out at 61.9%. Besides, in assay [6], the vesicle binding response is 159% (inactive). In addition, the values for the inhibition in assay [7], in assay [11] and in assay [15] were -42.6% (inactive), 10% (inactive) and -26% (inactive), respectively. Further, the superoxide response (% of plate) in assay [8] is 95.3% (inactive). Moreover, in [9], the aptamer binding inhibition is 1% (inactive). Further, the results for the response in assay [10] and in assay [12] were 12% (inactive) and -0.64% (inactive), respectively. Further, the binding (% of control) in [13] is 105% (inactive). For the same compound, in [14], the efflux inhibition (fraction of control) is 0 (inactive). The differentiation response in assay [16] was -13.3% (inactive).

Turning to `O=C(CCCN1C(=O)/C(=C\c2cccs2)SC1=S)Nc1ccccn1`, the percent of DMSO control GFP in assay [1] was 103% (inactive). Moreover, the GFP response vs DMSO in assay [2] was 99.7% (inactive); in assay [4] it was 99.1% (inactive). Further, the percent response of DMSO control in assay [3] was 92.4% (inactive). In addition, the GFP response, % of DMSO in assay [5] is 96.8% (inactive). In assay [6], this compound yielded a double positive events of 61.7%. Further, in assay [6], the vesicle binding response is 154% (inactive). Also, the figures for the inhibition in [7], in assay [11] and in [15] were -2.43% (inactive), -9.99% (inactive) and -5% (inactive), respectively. Also, the superoxide response (% of plate) in [8] was 115% (inactive). In addition, the aptamer binding inhibition in [9] was 2% (inactive). Further, the response is -9.49% (inactive) in assay [10] and -5.78% (inactive) in assay [12]. Moreover, in assay [13], the binding (% of control) was 94% (inactive). Further, the efflux inhibition (fraction of control) in assay [14] was 0.35 (inactive). The differentiation response in assay [16] is -7.5% (inactive).
